# Experimental data published in the supplement of paper PMC5662767.
# System: Drosophila S2 cl14 SmoIP sensor cells
# Assay: normalized SmoIP GFP fluorescence (untreated unstimulated = 0%, untreated Hh-stimulated = 100%); higher = more Smo activation sensor fluorescence
# Settings: stimulation: mock conditioned medium (-Hh); compound concentration: 2 uM; 24 h
# 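Note: flow cytometry read-out as median GFP intensity of gated cells, compounds added 30 min before Hh-conditioned or mock medium, mock-treated cells serving as unstimulated baseline.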
row,Structure (SMILES),normalized SmoIP GFP fluorescence
1,Cc1ccc(-n2nc(C(C)(C)C)cc2NC(=O)Nc2ccc(OCCN3CCOCC3)c3ccccc23)cc1 [BIRB-796-(Doramapimod)],72.2%
2,COc1cc(Nc2nc3ccccc3nc2NS(=O)(=O)c2ccc(NC(=O)c3ccc(C)c(OC)c3)cc2)cc(OC)c1,5.66%
3,O=C(Nc1c[nH]nc1-c1nc2ccc(CN3CCOCC3)cc2[nH]1)NC1CC1,94.8%
4,N#CC(=C(/N)Sc1ccccc1N)/C(C#N)=C(/N)Sc1ccccc1N,23.1%
5,CCN(CC)CC(=O)Nc1c(C)cccc1C [Lidocaine],2.97%
6,Cc1cn([C@H]2C=C[C@@H](CO)O2)c(=O)[nH]c1=O [Stavudine],-2.1%
7,C=CC(=O)Nc1cccc(Oc2nc(Nc3ccc(N4CCN(C)CC4)cc3)ncc2Cl)c1,11%
8,COc1c(C)c2c(c(O)c1C/C=C(\C)CCC(=O)OCCN1CCOCC1)C(=O)OC2 [Mycophenolate-mofetil-(CellCept)],5.98%
9,Cc1nc(N)sc1-c1ccnc(Nc2ccc(N3CCOCC3)cc2)n1,94.3%
10,O=C(/C=C/c1ccc(CN(CCO)CCc2c[nH]c3ccccc23)cc1)NO,79.7%
11,C=CC[N+]1([C@H]2C[C@H]3[C@@H]4CC[C@H]5C[C@H](O)[C@@H](N6CCOCC6)C[C@]5(C)[C@H]4CC[C@]3(C)[C@H]2OC(C)=O)CCCC1 [Rocuronium-bromide],10.2%
